NPR1 activator: GC-A (human) enzyme activation. HEK293 GC-A cells, cGMP TR-FRET, EC30 ANP; 0% at EC30 ANP, 100% saturating ANP. activation, % at 10 µM. 370,000 compounds, 0.14% hits. P16066; in the data active = activation above about 40%
m5-HT2A agonist: mouse HTR2A agonism via beta-arrestin recruitment; activation, % at 7.6 µM; 360,000 compounds, 0.66% hits; CHO-K1 mHTR2A beta-arrestin complementation, luminescence; percent of 30 µM serotonin response; P35363; AID 624169;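 active = activation above a run cutoff, the mean activation of all tested compounds plus 3 SD, cut at about 14% in these data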;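 note: 0% = plate median of compound wells and 100% = 30 µM serotonin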
MsrA inhibitor: inhibitors of bovine MsrA | inhibition, % at 15.5 µM | purified bovine MsrA, absorbance read-out | AID 651718 | 360,000 compounds, 0.75% hits;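 note: 0% = vehicle wells with enzyme and 100% = reference inhibitor wells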
NPR2 activator: GC-B (human) receptor activation; AID 1920062; HEK293-GC-B cells, CNP EC30, cGMP TR-FRET; 0% at EC30 CNP, 100% saturating CNP; activation, % at 10 µM; 370,000 compounds, 0.11% hits;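 active = activation at 10 µM reaching about 35% in either raw or pattern-adjusted values, limit read from the data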
MsrA act: activators of bovine methionine sulfoxide reductase A. purified bovine MsrA, absorbance read-out. activation, % at 10.6 µM. 360,000 compounds, 0.3% hits; in the data active = activation above about 7.5%;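 note: 0% = vehicle and 100% = reference activator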
MsrA conf: confirmation of bovine MsrA inhibitors; 2,300 compounds, 41% hits; inhibition, % at 15.5 µM; purified bovine MsrA, absorbance read-out; shares compounds with MsrA inhibitor;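 note: coupled to thioredoxin reductase with NADPH and selenocystamine and DMSO as substrate; 0% = vehicle only and 100% = full effect of reference inhibitor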
* = called active by the depositor; . = not tested or not shown. Most compounds without a hit are left out; they make up all but 1.8% or so of the library. Cut-off read from the data, not from the text of the source, unless noted: active = inhibition above about 4.5%; inactive = the rest.

SMILES	NPR1 activator	m5-HT2A agonist	MsrA inhibitor	NPR2 activator	MsrA act	MsrA conf
CC1=C(C#N)c2nc(N)c(C#N)c(C)c2/C1=C\c1ccc(-c2ccccc2C(=O)O)o1	-3	1	1	4	-5	.
COc1ccc(C(=NNc2ccccc2C(=O)O)c2ccc(OC)cc2)cc1	-3	2	5.1*	0	-8	3
COc1ccc(C(=O)N/C(=C\c2cn(C)c3ccccc23)C(=O)NCCCN2CCOCC2)cc1OC	-5	-7	5.7*	-1	-5	4
Oc1ccc(/C=N/NC(=S)Nc2cccnc2)c(O)c1	-5	-4	7.0*	-11	-5	5.2*
O=C(N/N=C\C=C\c1ccc2c(c1)OCO2)C1COc2ccccc2O1 (stereo not given)	-2	8	4.8*	1	-11	3
O=C(CN1C(=O)S/C(=C/c2ccccn2)C1=O)N1CCOCC1	0	-6	5.3*	-1	-6	4.8*
COc1cc(-c2ccc(Nc3ccccc3C(=O)O)c(OC)c2)ccc1Nc1ccccc1C(=O)O	-36	-4	4.9*	-4	-7	5.3*
COc1ccc(/C=C2\SC(=O)N(CCNC(=O)C3=COCCO3)C2=O)cc1	2	-3	8.5*	-7	-3	3
COc1ccc(-c2ccc(CN3C(C)C(=O)N(Cc4cn(Cc5ccco5)nn4)CCS3(=O)=O)cc2)cc1 (stereo not given)	-4	0	-1	2	-2	.
CCN(CC)c1ccc(C2NCC(c3ccc([N+](=O)[O-])cc3)O2)cc1 (stereo not given)	0	0	5.3*	-1	-5	4.7*
CC1(C)C=C(c2ccc(C=O)s2)CC(C)(C)N1C=O	-2	5	4.8*	5	-10	3
COC(=O)CN1CCN(C(=O)c2csc(N3CCOCC3)n2)CC1	-3	.	.	-3	.	.
CC1(C)CCc2cc(-c3ccnc(=S)[nH]3)ccc2O1	-3	0	2	-1	0	.
C=CCn1c(COc2ccc(Cl)cc2)nnc1SCC(=O)Nc1ccc(S(N)(=O)=O)cc1	-9	-2	0	-4	-3	.
O=C(/C=C/c1ccccc1)c1ccccc1	-1	5	0	-1	-4	.
S=C(c1ccc(-c2ccc(Br)cc2)o1)N1CCCCC1	3	-4	0	-1	-4	.
COc1cccc2c1Oc1cc([N+](=O)[O-])cc(N(C)C(C)=O)c1C=C2	-3	-1	15*	0	-8	11*
CC1(C)CC(N2CCN(CCO)CC2)=CC(=S)N1	-1	5	5.8*	5	0	6.1*
COC(=O)C(Nc1ccccc1Cl)(c1cc(C)c(O)c(C)c1)C(F)(F)F (stereo not given)	.	-4	0	.	2	.
CCn1c(C)nc2cc(C(=O)N/N=C/c3ccc(O)cc3)ccc21	-4	-3	5.0*	-1	-2	4
CN(C)c1ccc(/C=N/NC(=O)CNC(=O)c2ccc3c(c2)OCCO3)cc1	-7	-8	5.1*	-5	-10	5.1*
CSc1ccc(/C=N/NC(=O)c2ccccc2Cl)cc1	-3	-3	5.8*	0	-8	4
S=c1[nH]nc(-c2ccccc2)n1/N=C/C=C/c1ccco1	-3	-3	5.7*	-7	2	6.2*
C[C@H]1[C@@H](NC(=O)C2CCCCC2)CC[C@@]23CCCN2C(=O)CCC[C@@H]13	-3	.	.	-8	.	.
O=[N+]([O-])c1cc(-c2ccc(/C=N\n3cnnc3)o2)cc([N+](=O)[O-])c1	-4	-1	4	0	-2	.
SMILES	NPR1 activator	m5-HT2A agonist	MsrA inhibitor	NPR2 activator	MsrA act	MsrA conf
Cc1ccc(C)c(NC(=O)c2cc(-c3ccc(Cl)cc3)nc3ccccc23)c1	-8	.	.	-7	.	.
CCCC(C(=O)Nc1nccs1)c1ccccc1 (stereo not given)	0	6	21*	-5	-3	0
COc1ccc(/C=N/NC(=O)c2cc(-c3ccccc3)nc3ccccc23)cc1O	1	-8	2	4	-4	.
Fc1cccc(/C=N/Nc2cc(N3CCOCC3)ncn2)c1	11	-5	4.9*	1	-3	3
Cc1cc(C)cc(Nc2ccc([N+](=O)[O-])nc2[N+](=O)[O-])c1	-1	1	19*	2	-1	17*
COc1ccccc1NC(=O)OCCCN1CCC2(CCC(C)CC2)C1=O (stereo not given)	1	.	.	-5	.	.
CCOC(=O)[C@@]12CCCC=C1N(CCc1ccc(Cl)cc1)C(=O)[C@H]2CC(=O)NCCc1ccccc1OC	-2	.	.	3	.	.
CCCCN(CCCC)CCCNC(=O)CC1Oc2ccc(C)cc2NC1=O (stereo not given)	0	0	0	1	-1	.
O=C1CN(C(=O)/C=C/c2cc(Br)ccc2F)CCN1	2	2	0	-1	0	.
FC(F)(F)Oc1ccc(Cn2ccc3ccc(-c4ccc5ccn(Cc6ccc(OC(F)(F)F)cc6)c5c4)cc32)cc1	-5	.	.	-3	.	.
CCOC(=O)C1CCCN(S(=O)(=O)c2cc3c(cc2Br)CCN3C(=O)CC)C1 (stereo not given)	-1	.	.	-2	.	.
CCn1c(C)nc2cc(C(=O)N/N=C/c3ccc(OC)c(O)c3)ccc21	-2	5	7.5*	-4	-6	4.7*
COc1ccc(CC(=O)N2CCN(c3ccc(C4=NNC(=O)CC4C)cc3)CC2)cc1 (stereo not given)	4	9	4.8*	2	-3	2
c1ccc(-c2nn(Cc3ncco3)c3ccccc23)cc1	-3	.	.	-10	.	.
CCOC(=O)CSc1nc2sc3c(c2c(=O)n1-c1ccc(OC)cc1)CCN(C)C3	21	-3	4	-5	-5	.
COc1ccccc1CCn1cnc(-c2ccc(F)cc2)c1CC(C)C	-4	.	1	-9	.	.
CC(CCN1CCC(C(O)(c2ccccc2)c2ccccc2)CC1)Oc1ccc(F)cc1 (stereo not given)	-11	.	.	-9	.	.
N#C/C(=C/Nc1ccccc1C(=O)O)C(N)=O	2	4	5.8*	2	-9	6.8*
N#Cc1ccc(/C=C2\CC3(OC(=O)C4CCCC4)CCCN2C3)cc1 (stereo not given)	-2	.	.	4	.	.
Nc1n[nH]c(N)c1N=Nc1ccc(Cl)cc1	1	2	6.1*	-7	-5	3
C/C(=N\Nc1nnc2c3ccccc3n(C)c2n1)c1ccc(C)o1	2	-4	5.6*	-6	-3	2
Cc1ccc(NS(=O)(=O)c2cc(-c3n[nH]c(=O)c4ccccc34)ccc2C)cc1	-17	-3	5.2*	-6	-1	5.0*
CCOC(=O)C1=C(C)NC2=C(C(=O)CCC2)C1c1cn(Cc2ccc(Cl)cc2Cl)nc1-c1ccccc1 (stereo not given)	-24	-8	4.7*	-26	1	3
COc1ccc(/C=N/Nc2nn3cnnc3c3ccccc23)cc1	-3	-1	5.1*	-18	-2	4
